In the library only some 0.56% were active in any assay of this set; here they are far more common.
EPAC2 antag – EPAC2 (human) antagonism | AID 720708 | Potency, µM (series often up to 114 µM), inactives show top-dose activity, negative = inhibition, actives largely listed as inhibitors | 0.18% of 360,000 active | EPAC2 GEF exchange of Rap1B-BODIPY-GDP, fluorescence; further: potency means the concentration at half of the fitted maximal effect; on the % scale 0 is the no-effect control and ±100 the full control effect; nearly all actives have a fitted effect of over 45% in size
LDHA block – inhibitors of human lactate dehydrogenase A; P00338; purified LDHA, NADH/diaphorase-resazurin fluorescence; active compounds read low; 0.15% of 480,000 active; AID 1347041; activity change, % (values are at about 110 or 230 µM); in the data active means activity change below about -30%; inconclusive means mostly about -25% to -30%;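 further: plate controls were DMSO wells for no effect and wells without enzyme for full effect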
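Resorufin fluorescence (ex540/em590), read at 0 and 20 min after diaphorase/resazurin addition, reports the NADH left after a 5 min room-temperature reaction of 2 nM human LDH5 with 0.06 mM NADH and 0.2 mM pyruvate.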
EPAC1 agonist – EPAC1 (human) agonism; AID 720707; EPAC1 agonist qHTS, biochemical assay; response scale: 100% = response to 6.5 mM cAMP; O95398; Potency, µM (doses to about 154 µM), without a hit: top-dose activation, usual class: activators; 0.073% of 360,000 active; further: potency means the concentration at half of the fitted maximal effect; nearly all actives have a fitted effect of over 60% in size
Target sequence (O95398 whole entry, looked up): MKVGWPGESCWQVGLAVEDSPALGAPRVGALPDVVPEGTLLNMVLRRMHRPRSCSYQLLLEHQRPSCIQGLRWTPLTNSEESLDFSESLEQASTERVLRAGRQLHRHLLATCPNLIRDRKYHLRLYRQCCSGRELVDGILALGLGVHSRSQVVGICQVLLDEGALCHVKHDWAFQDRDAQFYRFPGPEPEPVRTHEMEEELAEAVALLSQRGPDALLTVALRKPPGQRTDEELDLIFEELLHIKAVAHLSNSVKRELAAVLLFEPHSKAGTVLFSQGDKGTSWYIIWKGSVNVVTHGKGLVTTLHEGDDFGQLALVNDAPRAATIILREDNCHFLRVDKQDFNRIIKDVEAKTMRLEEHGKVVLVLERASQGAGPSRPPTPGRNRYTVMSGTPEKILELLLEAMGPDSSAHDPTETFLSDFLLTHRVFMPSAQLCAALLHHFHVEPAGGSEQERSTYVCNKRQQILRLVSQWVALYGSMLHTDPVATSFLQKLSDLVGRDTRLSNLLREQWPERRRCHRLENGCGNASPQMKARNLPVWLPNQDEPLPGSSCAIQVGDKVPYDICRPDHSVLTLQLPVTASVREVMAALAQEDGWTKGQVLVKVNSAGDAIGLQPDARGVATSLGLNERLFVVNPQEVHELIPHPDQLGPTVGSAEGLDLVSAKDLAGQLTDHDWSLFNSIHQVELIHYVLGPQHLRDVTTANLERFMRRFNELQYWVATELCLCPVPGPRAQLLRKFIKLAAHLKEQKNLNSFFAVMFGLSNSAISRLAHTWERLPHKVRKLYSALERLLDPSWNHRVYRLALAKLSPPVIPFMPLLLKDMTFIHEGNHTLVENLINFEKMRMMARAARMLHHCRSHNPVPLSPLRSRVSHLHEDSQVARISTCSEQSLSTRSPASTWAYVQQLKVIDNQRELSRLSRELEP
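Read-out is the fluorescence drop as BODIPY-GDP leaves Rap1B (480 nm excitation, 540 nm emission), recorded every 5 minutes over 30 minutes. Reactions held 100 nM EPAC1, 250 nM Rap1B–BODIPY-GDP and 50 uM GDP, with 6.5 mM cAMP setting full activation.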
EPAC1 antagonist – EPAC1 (human) antagonism; O95398; EPAC1 GEF assay, Rap1b-BODIPY-GDP exchange fluorescence; Potency, µM (top dose mostly 115 µM), without a hit: top-dose activity change, negative = inhibition, most hits filed as inhibitors; 0.14% of 360,000 active; AID 720709;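 further: potency means the concentration at half of the fitted maximal effect; plate controls were vehicle for no effect and positive control for full effect; nearly all actives have a fitted effect of over 50% in size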
EPAC2 agonist – EPAC2 (human) agonism; Potency, µM (titrated, usually from 154 µM), without a hit: top-dose activation, usual class: activators; AID 720711; EPAC2 activation, biochemical qHTS; response scale: 100% = 6.5 mM cAMP response; 0.079% of 360,000 active; further: potency means the concentration at half of the fitted maximal effect; nearly all actives have a fitted effect of over 50% in size
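Setup: EPAC2 100 nM, labeled Rap1B complex 250 nM, free GDP 50 uM. Compound titrations pinned in, brief spin, 5 min room temperature incubation. Kinetic fluorescence read over 30 min, normalized to 6.5 mM cAMP.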
USP1-UAF1 inh – inhibitors of human USP1/UAF1 deubiquitinase; recombinant USP1/UAF1, Ub-Rhodamine cleavage fluorescence; Potency, µM (highest dose often 57.1 µM), without a hit: top-dose activity change, negative = inhibition, hits mostly inhibitors; 0.23% of 390,000 active; O94782; further: potency means the concentration at half of the fitted maximal effect; on the % scale 0 is the no-effect control and ±100 the full control effect; nearly all actives have a fitted effect of over 60% in size
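Step one: compound is pinned into 1nM USP1/UAF1 in HEPES pH 7.8 buffer with TCEP. Step two: 15 min room-temperature incubation. Step three: Ub-Rho (150nM final) starts cleavage, tracked by fluorescence over six one-minute reads.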
* marks the source's active call; other numbers are inactive results. Unless noted, the call rests on the fitted dose curve; in most records, active means well fitted curve in the direction sought with a large enough effect; inconclusive means small, poorly fitted or top-dose-only effect, or another doubt; inactive means no such curve, though single readings can be large; an effect the other way counts as inactive or inconclusive.

What do the screens show for `CC(=O)N=c1nc(-c2ccccc2)n(-c2ccccc2)s1`?
LDHA block: -32.0*

Results for CSC1=NSC2=NC(=O)/C(=C/c3coc4ccccc4c3=O)C(=N)N12 ?
EPAC2 antag: 92.8%; LDHA block: -8.0; EPAC1 agonist: 100µM*; EPAC1 antagonist: 76.3%; EPAC2 agonist: 89.1µM*; USP1-UAF1 inh: 25.1µM*

How did COc1ccc(-c2noc(-c3cccc(OCC(=O)N(C)C)c3)n2)cc1 do in these assays?
LDHA block: -3.5

Results for S=c1[nH]nc(-c2cc(-c3ccccc3)n[nH]2)n1/N=C/c1cccc(Cl)c1 ?
EPAC2 antag: -20.6%; LDHA block: -22.8; EPAC1 agonist: 89.1µM*; EPAC1 antagonist: 50.1µM*; EPAC2 agonist: 3.4%; USP1-UAF1 inh: inconclusive

How did CC(C)=C1C(=O)NN(c2ccc(F)c(Cl)c2)C1=O do in these assays?
EPAC2 antag: -2.9%; LDHA block: -3.4; EPAC1 agonist: 11.2%; EPAC1 antagonist: -5.7%; EPAC2 agonist: 4.1%; USP1-UAF1 inh: -25.0%

How did CCC(CC)C(=O)Nc1ccc(S(=O)(=O)NC(C)(C)C)cc1 do in these assays?
LDHA block: 5.3

How did COc1ccc2ccccc2c1C(O)c1nccn1C (stereo unspecified) do in these assays?
EPAC2 antag: 72.0%; LDHA block: 26.1; EPAC1 agonist: 63.1µM*; EPAC1 antagonist: 58.6%; EPAC2 agonist: 100µM*; USP1-UAF1 inh: inconclusive

What do the screens show for `O=C(COC(=O)CC1SC(N2CCCC2)=NC1=O)Nc1c(F)c(F)c(F)c(F)c1F` (stereo unspecified)?
EPAC2 antag: -8.5%; LDHA block: -3.5; EPAC1 agonist: 1.0%; EPAC1 antagonist: -9.5%; EPAC2 agonist: 5.0%; USP1-UAF1 inh: 1.2%

What do the screens show for `O=C(c1nc(-c2cccnc2)no1)N1CCN(c2ccc(F)cc2)CC1`?
LDHA block: -32.9*

What do the screens show for `Cn1nc(-c2ccc(OCC(=O)N3CCOCC3)cc2)c2ccccc2c1=O`?
LDHA block: -30.8*

What do the screens show for `CC(C)OCc1cccc(CNC(=O)C2CCCCC2)c1`?
LDHA block: 5.0

How did CN1C(=O)CCC1(O)c1ccccc1 (stereo unspecified) do in these assays?
EPAC2 antag: -3.0%; LDHA block: 0.2; EPAC1 agonist: 2.5%; EPAC1 antagonist: 1.8%; EPAC2 agonist: 14.0%; USP1-UAF1 inh: -2.3%

What do the screens show for `O=C1CSc2ccc(S(=O)(=O)Nc3ccc(F)cc3)cc2N1`?
LDHA block: 11.9

Results for O=C(/C=C/c1ccc(-c2ccccc2[N+](=O)[O-])o1)c1ccco1 ?
EPAC2 antag: 0.4%; LDHA block: 4.3; EPAC1 agonist: 3.8%; EPAC1 antagonist: 50.1µM*; EPAC2 agonist: 12.3%; USP1-UAF1 inh: -15.2%

What do the screens show for `COc1cc(/C=C2/NC(=O)NC2=O)cc(Br)c1OCc1ccc(C(=O)O)cc1`?
EPAC2 antag: 10.7%; LDHA block: -6.3; EPAC1 agonist: 18.1%; EPAC1 antagonist: 79.4µM*; EPAC2 agonist: -1.1%; USP1-UAF1 inh: 6.3%

How did O=[N+]([O-])c1ccccc1S(=O)(=O)N1CCN(C2CCN(Cc3ccccc3)CC2)CC1 do in these assays?
EPAC2 antag: 7.2%; LDHA block: -33.7*; EPAC1 agonist: -6.0%; EPAC1 antagonist: -23.9%; EPAC2 agonist: 3.8%; USP1-UAF1 inh: -3.2%

How did Cc1ccc(C)c(NC(=O)Cn2c(SCC(=O)NCc3ccccc3)nc3ccccc32)c1 do in these assays?
LDHA block: -16.9; USP1-UAF1 inh: 0.2%

Results for Cn1c(=O)c(-c2cc(Br)ccc2N)nc2ccccc21 ?
EPAC2 antag: -1.9%; LDHA block: -0.3; EPAC1 agonist: 0.5%; EPAC1 antagonist: -4.7%; EPAC2 agonist: 9.4%; USP1-UAF1 inh: -21.7%

How did CCOC(=O)c1c(CC(C)C)csc1NC(=O)c1ccccc1C(=O)O do in these assays?
EPAC2 antag: -13.7%; LDHA block: -1.2; EPAC1 agonist: -9.9%; EPAC1 antagonist: -4.9%; EPAC2 agonist: -13.1%; USP1-UAF1 inh: -18.2%

What do the screens show for `CCCC(=O)NC1=C(Cl)C(=O)c2ccccc2C1=O`?
EPAC2 antag: -0.5%; LDHA block: 43.2; EPAC1 agonist: 15.1%; EPAC1 antagonist: -10.5%; EPAC2 agonist: -0.6%; USP1-UAF1 inh: 17.8µM*

What do the screens show for `COc1cc(/C=C2\C(=N)N3N=C(S(C)(=O)=O)SC3=NC2=O)cc(OC)c1OCCOc1ccccc1C`?
EPAC2 antag: inconclusive; LDHA block: -8.4; EPAC1 agonist: 4.2%; EPAC1 antagonist: 50.1µM*; EPAC2 agonist: 10.3%; USP1-UAF1 inh: inconclusive

What do the screens show for `CCC(C)n1c(=O)c2sccc2n2c(CCCC(=O)N3CCN(c4ccccc4)CC3)nnc12` (stereo unspecified)?
LDHA block: -2.8; USP1-UAF1 inh: -16.7%

How did N#C/C(=C/c1ccc(N2CCCCCC2)o1)c1ccc(F)cc1 do in these assays?
EPAC2 antag: 0.2%; LDHA block: 11.4; EPAC1 agonist: 4.2%; EPAC1 antagonist: 0.0%; EPAC2 agonist: -7.5%; USP1-UAF1 inh: inconclusive

What do the screens show for `CCOC(=O)/C(C)=C1\NC(C)(C)Cc2ccccc21`?
EPAC2 antag: -6.5%; LDHA block: -105.5*; EPAC1 agonist: 1.3%; EPAC1 antagonist: -9.9%; EPAC2 agonist: 6.8%; USP1-UAF1 inh: -5.6%

What do the screens show for `Cc1ccc(C(=O)/C(=C\c2ccc(Cl)cc2)c2nc3ccccc3o2)cc1`?
LDHA block: -2.3

What do the screens show for `Cc1ccc2sc(NNC(=O)c3cc(=O)c4ccccc4o3)nc2c1C`?
EPAC2 antag: 12.1%; LDHA block: 11.7; EPAC1 agonist: -13.2%; EPAC1 antagonist: -16.1%; EPAC2 agonist: -8.3%; USP1-UAF1 inh: 31.6µM*

Results for COc1ccc(CN2CCN(CCSc3ccc(C)cc3)CC2)c(OC)c1OC ?
EPAC2 antag: 2.3%; LDHA block: -37.5*; EPAC1 agonist: 1.4%; EPAC1 antagonist: -6.1%; EPAC2 agonist: 8.5%; USP1-UAF1 inh: -19.3%

How did O=C(CSc1nc(-c2ccc(F)cc2)nc2ccc(F)cc12)Nc1cccc(C(=O)O)c1 do in these assays?
EPAC2 antag: 5.4%; LDHA block: -2.9; EPAC1 agonist: 19.2%; EPAC1 antagonist: 70.8µM*; EPAC2 agonist: 2.3%; USP1-UAF1 inh: -13.1%

What do the screens show for `COc1ccc(N=Nc2nc3ccc(Br)cc3n2C)cc1`?
EPAC2 antag: 14.4%; LDHA block: 15.9; EPAC1 agonist: 112µM*; EPAC1 antagonist: 163.4%; EPAC2 agonist: 24.3%; USP1-UAF1 inh: -18.8%

What do the screens show for `O=C(O)CN1C(=O)/C(=C\c2ccccc2OCc2ccc(Cl)cc2Cl)SC1=S`?
EPAC2 antag: inconclusive; LDHA block: -8.5; EPAC1 agonist: 4.5%; EPAC1 antagonist: inconclusive; EPAC2 agonist: -0.6%; USP1-UAF1 inh: inconclusive

High-throughput results from PubChem.
